About 83,000 compounds went through this panel and 20% of them were active in at least one assay; those are over-represented in the sample as a whole.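 Interpretation: 100, growth as untreated; towards 0, rising growth inhibition; 0, no net growth; 0 to -100, cell death. Compounds scoring below 10 were considered active.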 A number with no mark means an inactive call. The source made the active and inactive calls.

Common to all, as to test: NCI-60 one-dose screen, 48 h (100 = growth as untreated, 0 = no growth, -100 = all killed)
The subject of experiment [1] is HCT-15 colon. To be noted: 10 µM unless noted.
The test system of experiment [2] is HT29 colon. To be noted: 10 µM unless noted.
For experiment [3], the system named is SNB-75 CNS. The conditions noted are these: 10 µM unless noted.
For experiment [4], the system named is SNB-19 CNS. The conditions noted are these: 10 µM unless noted.
The subject of experiment [5] is U251 CNS. To be noted: 10 µM unless noted.
In experiment [6] the test system is PC-3 prostate. The conditions noted are these: 10 µM unless noted.
In experiment [7] the test system is SK-MEL-5 melanoma. To be noted: 10 µM unless noted.
In experiment [8] the test system is UACC-62 melanoma. To be noted: 10 µM unless noted.
Experiment [9] has as its system LOX IMVI melanoma. The conditions noted are these: 10 µM unless noted.
Experiment [10] deals with SK-MEL-28 melanoma. To be noted: 10 µM unless noted.
Experiment [11] has as its system SK-MEL-2 melanoma. The conditions noted are these: 10 µM unless noted.
The subject of experiment [12] is EKVX NSCLC. The conditions noted are these: 10 µM unless noted.
For experiment [13], the system named is SN12C renal. To be noted: 10 µM unless noted.
The subject of experiment [14] is TK-10 renal. To be noted: 10 µM unless noted.
In experiment [15] the test system is ACHN renal. To be noted: 10 µM unless noted.
The test system of experiment [16] is CAKI-1 renal. The conditions noted are these: 10 µM unless noted.
Experiment [17] concerns A498 renal. To be noted: 10 µM.
The subject of experiment [18] is HL-60(TB) leukemia. To be noted: 10 µM unless noted.
In experiment [19] the test system is UO-31 renal. The conditions noted are these: 10 µM unless noted.
The test system of experiment [20] is CCRF-CEM leukemia. The conditions noted are these: 10 µM unless noted.

Turning to `CN1C(=O)N[C@H]2[C@@H]3NC(=O)c4ccc(Br)n4[C@@H]3C[C@]21O`, the growth in [1] is 3.29% (active); in experiment [2] it was -15.6% (active); in experiment [3], -70.3% (active); in experiment [4], -15.6% (active); in experiment [5] it was -13.8% (active); in [6] it was -11.7% (active). The growth in experiment [7] is -76.7% (active); in [8] it was -54.2% (active); in experiment [9], -42% (active); in experiment [10], -34.9% (active); in experiment [11], -55.5% (active); in experiment [12], -17.4% (active). Besides, the growth in [13] is -14.1% (active); in experiment [14], -16.7% (active); in [15], -24.6% (active); in experiment [16], 6.74% (active); in experiment [17], -47.8% (active); in [18], -20% (active).

For the molecule `CC(=O)OC[C@]1(C)C=C2C(=O)[C@](C)(O)C3(CC3)C(C)=C2[C@H]1O`, the growth was -8.75% (active) in experiment [1]; -12% (active) in experiment [2]; -91.5% (active) in experiment [3]; -16.5% (active) in experiment [4]; 1.39% (active) in [5]; -15.6% (active) in [6]. Besides, the growth was -62% (active) in experiment [7]; -84.4% (active) in experiment [8]; -30.3% (active) in experiment [9]; -56% (active) in experiment [10]; -55.1% (active) in experiment [11]; -13.7% (active) in experiment [12]. The growth is -5.94% (active) in experiment [13]; -47.3% (active) in experiment [19]; -12.4% (active) in experiment [15]; 1.8% (active) in [16]; -12.4% (active) in experiment [18]; 14.6% in experiment [20].

Consider `CN(C)C(=O)Oc1ccccc1-c1ccccc1`, for which the growth in [1] is 103%; in experiment [2], 101%; in experiment [3], 107%; in experiment [4], 104%; in experiment [5], 101%; in experiment [6], 91.9%. Further, the growth in experiment [7] was 102%; in [8], 104%; in [9] it was 97%; in experiment [10], 116%; in experiment [11], 102%; in [12], 101%. Further, the growth in experiment [13] was 102%; in [15] it was 104%; in [17] it was 115%; in experiment [18], 99.7%; in experiment [20] it was 96.9%.

With `COC(=O)[C@@H](C)C[C@H](Cc1ccccc1)NC(=O)c1csc([C@@H](C[C@H](C(C)C)N(C)C(=O)[C@@H](NC(=O)[C@H]2CCCCN2C)C(C)C)OC(C)=O)n1`, the growth in experiment [1] is 15%; in experiment [2], 5.25% (active); in [3] it was 5.98% (active); in [4] it was 65.6%; in experiment [5] it was -1.97% (active); in [6], 7.77% (active). Moreover, the growth is -50.2% (active) in experiment [7]; 41.7% in [8]; 14.2% in experiment [9]; 39.2% in experiment [10]; 16.3% in experiment [11]; 29.6% in experiment [12]. The growth is 23.3% in experiment [13]; 12.6% in experiment [15]; 12.8% in [16]; -7.32% (active) in experiment [17]; -47.8% (active) in experiment [18]; 0.404% (active) in experiment [20].

Regarding `O=P(Oc1ccc(Cl)cc1)(N1CC1)N1CC1`, the growth is 88.7% in experiment [1]; 72.5% in [2]; 74.2% in experiment [3]; 91% in [4]; 82.6% in experiment [5]; 76.1% in [6]. The growth in [7] is 86.2%; in [8] it was 58%; in [9] it was 83.1%; in experiment [10], 98.3%; in experiment [11], 102%; in [12], 101%. Moreover, the growth is 86.7% in experiment [13]; 104% in experiment [14]; 25% in [15]; 5.92% (active) in experiment [16]; 97.4% in experiment [17]; 96% in experiment [18]. The growth in experiment [20] is 82.5%.

As to `CCOP1(=O)CC(C)=C(Cl)C(P(=O)(OCC)OCC)C1` (stereo not drawn), the growth in [1] is 101%; in [2] it was 96.2%; in experiment [3], 78.7%; in experiment [4], 89.9%; in experiment [5] it was 101%; in [6], 92.6%. Also, the growth in experiment [7] was 101%; in experiment [8], 92.3%; in [9], 92.6%; in experiment [10], 87.3%; in [11], 104%; in [12], 109%. In addition, the growth is 101% in experiment [13]; 135% in experiment [14]; 110% in experiment [15]; 110% in experiment [16]; 103% in experiment [17]; 107% in experiment [18].

As to `CCCC(C)C1(CC)C(=O)NC(=O)N(C)C1=O` (stereo not drawn), the growth is 107% in experiment [1]; 94.6% in [2]; 98.8% in [3]; 104% in [4]; 92.1% in [5]; 85.8% in experiment [6]. Besides, the growth in experiment [7] is 89.1%; in [8] it was 90.8%; in experiment [9] it was 98.6%; in experiment [10], 116%; in experiment [11] it was 85.4%; in experiment [12] it was 105%. For the same molecule, the growth in experiment [19] is 82.3%; in experiment [14] it was 92.6%; in [15], 107%; in experiment [16], 95.7%; in experiment [17] it was 91.8%; in experiment [18], 94.8%. For the same molecule, the growth in experiment [20] is 93.9%.

As to `CCOC(=O)N[C@H]1CCc2c(Br)c(OC)c(OC)c(OC)c2-c2ccc(SC)c(=O)cc21`, the growth in experiment [1] is 8.88% (active); in experiment [2], 13.1%; in experiment [3] it was 17.2%; in experiment [4], 28.7%; in experiment [5], 19.7%; in [6] it was 24.2%. The growth is -23.4% (active) in experiment [7]; 38.7% in experiment [8]; 9.29% (active) in [9]; 56.8% in experiment [10]; 43.5% in [11]; 45.4% in [12]. Also, the growth in experiment [13] is 24.3%; in experiment [14] it was 42.1%; in [15], 24.4%; in experiment [16], 3.95% (active); in experiment [18], -39.9% (active); in experiment [20] it was 1.82% (active).

For the molecule `CCN(CCO)C(Cc1ccccc1)c1ccccc1` (stereo not drawn), the growth is 94.3% in [1]; 98.5% in experiment [2]; 99.8% in experiment [3]; 119% in [4]; 115% in experiment [5]; 94.9% in experiment [6]. Besides, the growth in experiment [7] is 104%; in [8], 107%; in experiment [9], 92.6%; in experiment [10] it was 101%; in [11] it was 105%; in experiment [12], 96.5%. Also, the growth in experiment [13] is 102%; in experiment [19], 94%; in [15], 108%; in [17] it was 96.3%; in [18] it was 111%; in [20] it was 2.74% (active).

The record behind these values is PubChem BioAssay (NCI).
